The results in this text go back to ChEMBL document CHEMBL1961873, “Compounds: GSK PKIS; Assays: Nanosyn kinase panel” (2012).

The target in test [1] is Sphingosine kinase 1 (Homo sapiens) (UniProt Q9NYA1). The conditions noted are these: at 1 µM.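 Further: mean SPHK1 inhibition value reported from the GSK PKIS kinase panel screen.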
Test [2] concerns the target T1, Sphingosine kinase 2 (Homo sapiens) (UniProt Q9NRA0).
T1 sequence (whole entry): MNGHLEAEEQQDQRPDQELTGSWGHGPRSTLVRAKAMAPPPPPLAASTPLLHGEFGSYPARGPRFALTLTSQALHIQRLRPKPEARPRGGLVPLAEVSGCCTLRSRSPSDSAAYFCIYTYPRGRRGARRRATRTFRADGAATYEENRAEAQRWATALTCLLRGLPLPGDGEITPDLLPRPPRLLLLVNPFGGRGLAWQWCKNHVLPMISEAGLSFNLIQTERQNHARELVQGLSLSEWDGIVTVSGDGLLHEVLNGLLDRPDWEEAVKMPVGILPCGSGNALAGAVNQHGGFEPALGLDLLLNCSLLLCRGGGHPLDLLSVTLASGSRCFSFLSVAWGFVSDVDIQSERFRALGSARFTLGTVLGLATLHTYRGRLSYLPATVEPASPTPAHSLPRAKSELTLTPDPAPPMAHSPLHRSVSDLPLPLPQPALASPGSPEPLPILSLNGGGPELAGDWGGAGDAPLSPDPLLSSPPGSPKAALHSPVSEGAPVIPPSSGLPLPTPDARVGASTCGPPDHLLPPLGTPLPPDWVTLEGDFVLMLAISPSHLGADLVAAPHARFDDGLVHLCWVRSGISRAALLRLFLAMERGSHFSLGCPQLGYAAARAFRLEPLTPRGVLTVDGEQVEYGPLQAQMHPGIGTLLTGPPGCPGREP
The conditions noted are these: at 0.1 µM.

Test [3] concerns the target T1, Sphingosine kinase 2 (Homo sapiens). The note with it: at 1 µM.
For test [4], the target named is Casein kinase II subunit alpha (Homo sapiens) (UniProt P68400). The note with it: at 0.1 µM.
Sequence of Casein kinase II subunit alpha (Homo sapiens) (P68400 whole entry, looked up): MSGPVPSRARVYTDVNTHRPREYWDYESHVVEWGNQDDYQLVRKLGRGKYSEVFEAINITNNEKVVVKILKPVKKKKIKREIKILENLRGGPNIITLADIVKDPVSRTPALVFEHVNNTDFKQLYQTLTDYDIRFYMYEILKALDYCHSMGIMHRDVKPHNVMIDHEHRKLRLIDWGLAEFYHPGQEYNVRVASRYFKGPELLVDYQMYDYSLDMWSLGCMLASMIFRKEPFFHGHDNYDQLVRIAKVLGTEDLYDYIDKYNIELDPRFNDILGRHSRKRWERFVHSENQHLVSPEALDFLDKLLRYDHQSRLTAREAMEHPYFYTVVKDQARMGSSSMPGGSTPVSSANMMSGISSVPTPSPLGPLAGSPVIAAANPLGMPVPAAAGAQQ
Test [5] shares this target. The note with it: at 1 µM.
Test [6] concerns the target T2, Inhibitor of nuclear factor kappa-B kinase subunit alpha (Homo sapiens) (UniProt O15111).
T2 sequence (whole entry): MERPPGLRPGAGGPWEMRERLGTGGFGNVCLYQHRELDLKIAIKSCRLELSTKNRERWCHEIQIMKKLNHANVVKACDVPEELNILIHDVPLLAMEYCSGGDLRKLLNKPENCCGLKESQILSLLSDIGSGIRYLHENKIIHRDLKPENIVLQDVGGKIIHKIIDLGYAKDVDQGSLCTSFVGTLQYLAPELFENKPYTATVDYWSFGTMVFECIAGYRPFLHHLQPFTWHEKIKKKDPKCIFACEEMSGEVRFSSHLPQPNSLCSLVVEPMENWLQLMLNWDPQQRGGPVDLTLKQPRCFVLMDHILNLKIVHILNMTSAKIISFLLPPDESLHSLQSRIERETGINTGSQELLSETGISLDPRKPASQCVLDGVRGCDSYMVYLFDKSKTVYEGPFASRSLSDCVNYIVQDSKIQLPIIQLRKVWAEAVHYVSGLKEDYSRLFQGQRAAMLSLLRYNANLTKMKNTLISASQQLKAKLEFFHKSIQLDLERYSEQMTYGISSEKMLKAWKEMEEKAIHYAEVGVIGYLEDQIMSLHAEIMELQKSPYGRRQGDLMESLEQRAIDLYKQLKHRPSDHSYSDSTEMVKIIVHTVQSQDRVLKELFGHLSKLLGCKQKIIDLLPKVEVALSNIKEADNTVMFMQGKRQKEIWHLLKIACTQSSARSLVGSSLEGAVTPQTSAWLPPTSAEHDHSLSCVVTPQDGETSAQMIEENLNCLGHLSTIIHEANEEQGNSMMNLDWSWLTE
The note with it: at 0.1 µM.

For test [7], the target named is T2, Inhibitor of nuclear factor kappa-B kinase subunit alpha (Homo sapiens). The conditions noted are these: at 1 µM.
In test [8] the target is T3, Inhibitor of nuclear factor kappa-B kinase subunit beta (Homo sapiens) (UniProt O14920).
T3 sequence (whole entry): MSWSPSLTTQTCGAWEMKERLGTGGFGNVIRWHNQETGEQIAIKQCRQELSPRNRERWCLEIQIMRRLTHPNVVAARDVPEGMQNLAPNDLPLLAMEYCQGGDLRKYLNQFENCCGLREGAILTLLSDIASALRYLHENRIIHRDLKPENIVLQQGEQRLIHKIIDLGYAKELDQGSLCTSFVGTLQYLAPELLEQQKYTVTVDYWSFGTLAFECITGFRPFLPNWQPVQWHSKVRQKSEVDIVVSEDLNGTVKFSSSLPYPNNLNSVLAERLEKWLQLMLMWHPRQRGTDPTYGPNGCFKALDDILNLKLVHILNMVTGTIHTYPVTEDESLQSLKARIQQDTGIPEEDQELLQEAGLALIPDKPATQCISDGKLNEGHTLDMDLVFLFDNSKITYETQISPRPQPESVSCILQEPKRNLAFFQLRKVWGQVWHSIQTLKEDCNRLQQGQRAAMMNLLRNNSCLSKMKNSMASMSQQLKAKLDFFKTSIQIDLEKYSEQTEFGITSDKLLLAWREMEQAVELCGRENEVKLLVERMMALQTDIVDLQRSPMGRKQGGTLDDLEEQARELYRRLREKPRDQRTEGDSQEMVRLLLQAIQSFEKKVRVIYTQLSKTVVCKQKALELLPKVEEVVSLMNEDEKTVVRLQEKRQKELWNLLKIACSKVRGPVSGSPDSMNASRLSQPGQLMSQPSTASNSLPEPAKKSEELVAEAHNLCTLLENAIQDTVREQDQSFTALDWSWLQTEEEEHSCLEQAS
The conditions noted are these: at 0.1 µM.

Test [9] deals with T3, Inhibitor of nuclear factor kappa-B kinase subunit beta (Homo sapiens). The conditions noted are these: at 1 µM.
For test [10], the target named is T4, Inhibitor of nuclear factor kappa-B kinase subunit epsilon (Homo sapiens) (UniProt Q14164).
T4 sequence (whole entry): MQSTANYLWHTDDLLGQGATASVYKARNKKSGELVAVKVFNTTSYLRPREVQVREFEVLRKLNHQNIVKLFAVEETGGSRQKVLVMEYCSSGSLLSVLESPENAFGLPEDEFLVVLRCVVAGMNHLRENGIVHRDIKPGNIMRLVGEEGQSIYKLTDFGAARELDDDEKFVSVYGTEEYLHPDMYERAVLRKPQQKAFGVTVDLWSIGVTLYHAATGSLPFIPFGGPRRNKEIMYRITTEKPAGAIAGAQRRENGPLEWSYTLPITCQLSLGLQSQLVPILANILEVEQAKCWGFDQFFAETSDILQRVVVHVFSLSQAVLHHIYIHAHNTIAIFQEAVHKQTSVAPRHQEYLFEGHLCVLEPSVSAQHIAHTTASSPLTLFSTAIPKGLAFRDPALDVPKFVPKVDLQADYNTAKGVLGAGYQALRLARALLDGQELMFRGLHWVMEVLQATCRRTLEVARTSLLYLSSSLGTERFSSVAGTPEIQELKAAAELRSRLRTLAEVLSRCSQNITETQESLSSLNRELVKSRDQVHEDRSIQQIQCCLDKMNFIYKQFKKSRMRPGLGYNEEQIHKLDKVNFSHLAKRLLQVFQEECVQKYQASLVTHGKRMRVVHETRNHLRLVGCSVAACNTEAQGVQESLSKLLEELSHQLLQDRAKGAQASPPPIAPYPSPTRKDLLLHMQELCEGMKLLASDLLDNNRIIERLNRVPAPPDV
The conditions noted are these: at 0.1 µM.

In test [11] the target is T4, Inhibitor of nuclear factor kappa-B kinase subunit epsilon (Homo sapiens). The conditions noted are these: at 1 µM.
The target of test [12] is T5, Serine/threonine-protein kinase Nek1 (Homo sapiens) (UniProt Q96PY6).
T5 sequence (whole entry): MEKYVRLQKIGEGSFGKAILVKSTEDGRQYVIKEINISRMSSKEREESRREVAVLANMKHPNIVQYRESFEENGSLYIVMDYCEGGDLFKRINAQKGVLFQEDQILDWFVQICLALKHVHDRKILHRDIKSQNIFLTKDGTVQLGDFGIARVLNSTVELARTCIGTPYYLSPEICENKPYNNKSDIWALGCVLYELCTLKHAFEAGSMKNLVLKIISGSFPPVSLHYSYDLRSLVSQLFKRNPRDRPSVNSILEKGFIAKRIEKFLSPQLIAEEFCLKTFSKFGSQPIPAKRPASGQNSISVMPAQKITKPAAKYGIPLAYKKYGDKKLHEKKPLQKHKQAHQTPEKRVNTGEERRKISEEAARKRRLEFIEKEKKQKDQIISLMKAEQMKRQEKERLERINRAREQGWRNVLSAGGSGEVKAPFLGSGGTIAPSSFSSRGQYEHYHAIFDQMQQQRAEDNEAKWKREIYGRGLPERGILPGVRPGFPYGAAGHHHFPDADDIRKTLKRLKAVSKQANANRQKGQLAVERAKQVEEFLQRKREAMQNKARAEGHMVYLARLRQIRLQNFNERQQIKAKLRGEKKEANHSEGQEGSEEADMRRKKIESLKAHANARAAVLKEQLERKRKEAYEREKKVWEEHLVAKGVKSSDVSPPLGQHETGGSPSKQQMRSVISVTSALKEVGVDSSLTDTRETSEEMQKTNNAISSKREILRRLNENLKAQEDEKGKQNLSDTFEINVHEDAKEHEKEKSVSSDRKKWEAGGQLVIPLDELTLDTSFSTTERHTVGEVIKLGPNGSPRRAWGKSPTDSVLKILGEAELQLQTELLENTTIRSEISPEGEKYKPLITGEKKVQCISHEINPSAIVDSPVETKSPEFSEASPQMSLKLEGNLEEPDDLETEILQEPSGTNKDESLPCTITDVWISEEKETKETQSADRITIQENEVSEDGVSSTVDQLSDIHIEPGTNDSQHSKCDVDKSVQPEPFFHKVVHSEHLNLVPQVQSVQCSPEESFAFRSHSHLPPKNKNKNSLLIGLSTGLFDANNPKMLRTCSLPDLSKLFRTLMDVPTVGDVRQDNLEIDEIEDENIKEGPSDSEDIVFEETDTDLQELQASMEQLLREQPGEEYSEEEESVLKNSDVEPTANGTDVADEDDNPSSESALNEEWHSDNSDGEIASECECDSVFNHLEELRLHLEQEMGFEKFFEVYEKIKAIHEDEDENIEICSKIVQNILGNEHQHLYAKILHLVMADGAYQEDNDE
The conditions noted are these: at 0.1 µM.

Test [13] has as its target T5, Serine/threonine-protein kinase Nek1 (Homo sapiens). The note with it: at 1 µM.
Test [14] addresses T6, Serine/threonine-protein kinase Nek2 (Homo sapiens) (UniProt P51955).
T6 sequence (whole entry): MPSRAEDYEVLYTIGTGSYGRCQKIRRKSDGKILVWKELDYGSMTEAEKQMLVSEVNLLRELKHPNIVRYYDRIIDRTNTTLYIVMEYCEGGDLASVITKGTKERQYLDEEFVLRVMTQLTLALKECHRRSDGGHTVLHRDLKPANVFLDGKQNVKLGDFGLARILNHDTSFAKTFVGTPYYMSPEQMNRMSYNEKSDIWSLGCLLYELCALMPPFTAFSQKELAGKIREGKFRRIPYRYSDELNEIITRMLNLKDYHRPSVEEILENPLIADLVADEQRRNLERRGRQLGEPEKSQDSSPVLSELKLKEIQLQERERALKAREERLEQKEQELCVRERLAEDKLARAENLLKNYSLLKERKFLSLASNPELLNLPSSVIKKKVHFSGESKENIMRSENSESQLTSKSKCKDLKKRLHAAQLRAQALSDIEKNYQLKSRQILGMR
The note with it: at 0.1 µM.

Test [15] has as its target T6, Serine/threonine-protein kinase Nek2 (Homo sapiens). The note with it: at 1 µM.
The target of test [16] is Serine/threonine-protein kinase Nek6 (Homo sapiens) (UniProt Q9HC98). The conditions noted are these: at 0.1 µM.
Sequence of Serine/threonine-protein kinase Nek6 (Homo sapiens) (Q9HC98 whole entry): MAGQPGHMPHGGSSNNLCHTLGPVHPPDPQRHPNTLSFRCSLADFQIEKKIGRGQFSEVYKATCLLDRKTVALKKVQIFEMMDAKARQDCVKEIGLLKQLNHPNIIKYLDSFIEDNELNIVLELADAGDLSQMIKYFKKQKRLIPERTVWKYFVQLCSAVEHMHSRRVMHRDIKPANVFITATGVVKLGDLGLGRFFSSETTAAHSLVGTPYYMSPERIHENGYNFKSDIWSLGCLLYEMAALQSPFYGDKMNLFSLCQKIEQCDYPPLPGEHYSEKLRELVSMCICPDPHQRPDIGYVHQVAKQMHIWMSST
For test [17] the target is unchanged. The conditions noted are these: at 1 µM.
Test [18] addresses Serine/threonine-protein kinase Nek7 (Homo sapiens) (UniProt Q8TDX7). The conditions noted are these: at 0.1 µM.
The target is the same in test [19]. The note with it: at 1 µM.
The target of test [20] is T7, Serine/threonine-protein kinase Nek9 (Homo sapiens) (UniProt Q8TD19).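 Further: reported value is the mean percent inhibition of NEK9.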
T7 sequence (whole entry): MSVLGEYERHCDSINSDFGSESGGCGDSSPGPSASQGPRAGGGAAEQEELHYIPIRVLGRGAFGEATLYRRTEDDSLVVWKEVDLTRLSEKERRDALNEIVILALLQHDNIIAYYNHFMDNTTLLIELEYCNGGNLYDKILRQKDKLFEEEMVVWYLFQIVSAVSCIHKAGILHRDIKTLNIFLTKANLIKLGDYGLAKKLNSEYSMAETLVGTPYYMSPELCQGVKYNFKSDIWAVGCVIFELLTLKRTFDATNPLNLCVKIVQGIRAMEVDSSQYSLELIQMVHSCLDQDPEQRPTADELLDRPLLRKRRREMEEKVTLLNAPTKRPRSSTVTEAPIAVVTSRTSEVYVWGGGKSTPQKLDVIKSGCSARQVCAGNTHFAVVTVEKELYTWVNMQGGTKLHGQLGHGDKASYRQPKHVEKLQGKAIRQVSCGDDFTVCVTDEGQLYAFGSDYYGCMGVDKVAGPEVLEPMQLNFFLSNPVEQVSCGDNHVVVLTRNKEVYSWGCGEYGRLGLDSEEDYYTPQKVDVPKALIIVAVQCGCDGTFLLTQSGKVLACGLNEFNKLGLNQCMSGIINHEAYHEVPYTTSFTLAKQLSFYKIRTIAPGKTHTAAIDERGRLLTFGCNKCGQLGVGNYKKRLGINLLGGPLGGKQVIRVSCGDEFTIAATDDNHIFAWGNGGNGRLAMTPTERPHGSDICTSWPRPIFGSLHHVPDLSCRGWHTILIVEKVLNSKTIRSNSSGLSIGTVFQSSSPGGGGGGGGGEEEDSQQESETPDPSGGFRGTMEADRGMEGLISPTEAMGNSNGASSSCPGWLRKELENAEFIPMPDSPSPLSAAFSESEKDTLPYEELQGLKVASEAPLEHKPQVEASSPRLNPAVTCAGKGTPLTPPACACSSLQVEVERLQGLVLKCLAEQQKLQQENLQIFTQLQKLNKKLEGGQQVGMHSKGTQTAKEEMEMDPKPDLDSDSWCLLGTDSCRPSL
The conditions noted are these: at 0.1 µM.

Sequence of Serine/threonine-protein kinase Nek7 (Homo sapiens) (Q8TDX7 whole entry, looked up): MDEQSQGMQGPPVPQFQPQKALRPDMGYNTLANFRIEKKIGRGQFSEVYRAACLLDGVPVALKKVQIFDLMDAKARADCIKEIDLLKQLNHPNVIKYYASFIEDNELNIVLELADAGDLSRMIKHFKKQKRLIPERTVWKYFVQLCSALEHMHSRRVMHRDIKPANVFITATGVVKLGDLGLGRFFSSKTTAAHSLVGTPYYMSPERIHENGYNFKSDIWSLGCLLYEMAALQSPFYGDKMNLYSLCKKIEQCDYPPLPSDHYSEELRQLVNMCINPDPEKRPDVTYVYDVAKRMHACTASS
Sequence of Sphingosine kinase 1 (Homo sapiens) (Q9NYA1 whole entry): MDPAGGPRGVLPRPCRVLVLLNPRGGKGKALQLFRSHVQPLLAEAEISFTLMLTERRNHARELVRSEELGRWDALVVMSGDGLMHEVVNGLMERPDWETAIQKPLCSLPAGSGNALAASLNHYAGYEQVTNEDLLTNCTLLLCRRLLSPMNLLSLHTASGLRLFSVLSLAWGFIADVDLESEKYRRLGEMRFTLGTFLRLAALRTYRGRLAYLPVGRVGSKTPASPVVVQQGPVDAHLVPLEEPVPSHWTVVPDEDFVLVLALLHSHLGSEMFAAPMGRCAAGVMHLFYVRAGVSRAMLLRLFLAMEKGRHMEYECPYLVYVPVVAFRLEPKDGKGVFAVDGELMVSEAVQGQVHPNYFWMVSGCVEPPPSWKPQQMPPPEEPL

One may read the inhibition as the drop in the measured response relative to a control, in per cent. Consider `CCS(=O)(=O)c1ccc(OC)c(Nc2ncc(-c3cccc(-c4ccccc4F)c3)o2)c1`, for which the inhibition in [1] is 0.74%; in [2], 0.06%; in test [3], -2.48%; in [4], 1.79%; in test [5], 4.95%; in [6] it was 3.18%. The inhibition in test [7] is 3.18%; in [8], 0.01%; in test [9], -1.42%; in [10] it was -1.02%; in [11] it was 0.08%; in test [12], 1.03%. In addition, the inhibition in [13] was 1.67%; in test [14], 0.99%; in test [15], -0.68%; in test [16] it was 1.36%; in [17], -2.09%; in [18], 1.63%. Also, the inhibition is -0.61% in [19] and -0.87% in test [20].
